The record followed here is PMC7862700, “An all-to-all approach to the identification of sequence-specific readers for epigenetic DNA modifications on cytosine”.

What all share (experiment): DAPPL (digital affinity profiling via proximity ligation, sequencing); 10 mM Tris-HCl pH 7.5, 50 mM NaCl, 1 mM DTT, 4% glycerol, room temperature, 30 min; GST-TFs on glutathione beads, 16-mer random dsDNA library, 0.1% formaldehyde crosslink after washing; high values mean tight binding
For experiment [1], the target named is T1, FLI1 (Homo sapiens, UniProt Q01543 1-452).
T1 sequence: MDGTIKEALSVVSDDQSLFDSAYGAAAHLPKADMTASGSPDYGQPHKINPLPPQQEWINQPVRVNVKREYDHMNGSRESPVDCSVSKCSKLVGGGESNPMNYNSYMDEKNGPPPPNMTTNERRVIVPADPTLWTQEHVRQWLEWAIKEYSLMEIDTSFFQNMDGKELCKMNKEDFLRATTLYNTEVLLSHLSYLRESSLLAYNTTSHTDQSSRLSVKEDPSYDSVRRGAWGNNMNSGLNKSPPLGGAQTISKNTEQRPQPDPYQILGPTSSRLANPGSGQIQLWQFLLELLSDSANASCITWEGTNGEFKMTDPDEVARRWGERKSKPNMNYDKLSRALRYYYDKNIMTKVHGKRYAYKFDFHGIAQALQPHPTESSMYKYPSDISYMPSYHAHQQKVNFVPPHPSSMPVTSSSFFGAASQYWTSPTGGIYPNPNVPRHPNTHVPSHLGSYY
The note with it: protein: recombinant; tags: N-terminal GST; dsDNA, one strand shown. In short, it runs like this: (§1)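 Sequencing on an Illumina NextSeq500 followed washing, crosslinking with 0.1% formaldehyde, proximity ligation (BsaI/T4 ligase, 1 h, 37 °C) and PCR amplification of pools that had been incubated for 30 min at room temperature with 200 nmole of a random double-stranded 16-mer DNA library in Tris/NaCl/DTT/glycerol buffer. Each pool held DNA-barcoded human transcription factors, expressed in yeast as GST fusions and captured on glutathione beads, plus a tag-only sample. Binding signal is a hexamer's read frequency for a factor divided by its frequency in the tag-only sample.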

The target of experiment [2] is T2, ELK1 (Homo sapiens, UniProt P19419 1-428).
T2 sequence: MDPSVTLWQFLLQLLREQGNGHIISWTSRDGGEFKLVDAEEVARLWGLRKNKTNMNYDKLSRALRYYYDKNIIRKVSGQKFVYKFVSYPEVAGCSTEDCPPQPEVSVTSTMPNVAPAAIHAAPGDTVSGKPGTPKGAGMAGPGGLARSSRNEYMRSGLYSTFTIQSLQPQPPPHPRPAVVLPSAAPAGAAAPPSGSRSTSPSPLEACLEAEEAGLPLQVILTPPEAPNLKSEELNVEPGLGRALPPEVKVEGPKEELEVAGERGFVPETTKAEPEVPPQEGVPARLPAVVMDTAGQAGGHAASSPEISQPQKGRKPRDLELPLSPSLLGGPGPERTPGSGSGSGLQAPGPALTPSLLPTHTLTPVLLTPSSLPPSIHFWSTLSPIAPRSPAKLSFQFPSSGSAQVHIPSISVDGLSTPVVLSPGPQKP
The note with it: protein: recombinant; tags: N-terminal GST; dsDNA, one strand shown. Put shortly:
as §1

For experiment [3], the target named is T3, GABPA (Homo sapiens, UniProt Q06546 1-454).
T3 sequence: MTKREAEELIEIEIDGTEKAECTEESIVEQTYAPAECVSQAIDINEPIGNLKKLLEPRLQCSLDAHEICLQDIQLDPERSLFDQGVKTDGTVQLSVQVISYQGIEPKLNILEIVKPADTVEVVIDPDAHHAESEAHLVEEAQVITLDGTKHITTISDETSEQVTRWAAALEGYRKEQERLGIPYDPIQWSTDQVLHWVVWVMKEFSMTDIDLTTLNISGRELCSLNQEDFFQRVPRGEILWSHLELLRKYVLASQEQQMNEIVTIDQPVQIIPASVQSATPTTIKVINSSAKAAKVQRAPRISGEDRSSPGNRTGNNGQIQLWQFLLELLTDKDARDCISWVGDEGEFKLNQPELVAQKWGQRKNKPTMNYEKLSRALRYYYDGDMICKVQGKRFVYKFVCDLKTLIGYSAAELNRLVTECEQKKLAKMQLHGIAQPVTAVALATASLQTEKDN
The note with it: protein: recombinant; tags: N-terminal GST; dsDNA, one strand shown. In short, it runs like this:
as §1

Experiment [4] addresses T4, ERG (Homo sapiens, UniProt P11308 1-479).
T4 sequence: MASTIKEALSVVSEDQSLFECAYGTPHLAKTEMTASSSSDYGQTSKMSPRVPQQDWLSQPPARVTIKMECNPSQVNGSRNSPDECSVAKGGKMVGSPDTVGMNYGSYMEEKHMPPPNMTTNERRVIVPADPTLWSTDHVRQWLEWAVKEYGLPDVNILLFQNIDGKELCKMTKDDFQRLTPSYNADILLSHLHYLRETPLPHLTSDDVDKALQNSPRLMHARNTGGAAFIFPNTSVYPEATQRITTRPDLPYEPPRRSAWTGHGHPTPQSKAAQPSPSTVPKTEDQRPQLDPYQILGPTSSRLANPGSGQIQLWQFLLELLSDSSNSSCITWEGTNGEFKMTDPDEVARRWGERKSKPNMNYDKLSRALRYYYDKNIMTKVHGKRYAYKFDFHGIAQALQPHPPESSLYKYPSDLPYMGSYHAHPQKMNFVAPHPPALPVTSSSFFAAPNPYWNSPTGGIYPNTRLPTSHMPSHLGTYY
The note with it: protein: recombinant; tags: N-terminal GST; dsDNA, one strand shown. In short, it runs like this: as §1

Experiment [5] deals with ELF1 (Homo sapiens, UniProt P32519 1-619). The note with it: protein: recombinant; tags: N-terminal GST; dsDNA, one strand shown. Put shortly: as §1
In experiment [6] the target is T5, EHF (Homo sapiens, UniProt Q9NZC4 1-300).
T5 sequence: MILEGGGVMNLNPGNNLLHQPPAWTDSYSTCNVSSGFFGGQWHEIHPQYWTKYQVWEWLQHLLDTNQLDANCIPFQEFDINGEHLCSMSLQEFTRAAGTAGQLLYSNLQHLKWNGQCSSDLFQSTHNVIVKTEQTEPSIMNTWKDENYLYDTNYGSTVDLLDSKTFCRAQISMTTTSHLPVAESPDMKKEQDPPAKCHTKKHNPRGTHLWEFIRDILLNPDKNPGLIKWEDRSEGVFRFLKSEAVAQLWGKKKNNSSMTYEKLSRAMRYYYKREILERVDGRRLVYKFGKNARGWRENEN
The note with it: protein: recombinant; tags: N-terminal GST; dsDNA, one strand shown. In short, it runs like this: as §1

Experiment [7] concerns the target SPI1 (Homo sapiens, UniProt P17947 1-270). The note with it: protein: recombinant; tags: N-terminal GST; dsDNA, one strand shown. Put shortly: as §1
In experiment [8] the target is SPIB (Homo sapiens, UniProt Q01892 1-262). The note with it: protein: recombinant; tags: N-terminal GST; dsDNA, one strand shown. Put shortly: as §1
Experiment [9] concerns the target T6, ELK3 (Homo sapiens, UniProt P41970 1-407).
T6 sequence: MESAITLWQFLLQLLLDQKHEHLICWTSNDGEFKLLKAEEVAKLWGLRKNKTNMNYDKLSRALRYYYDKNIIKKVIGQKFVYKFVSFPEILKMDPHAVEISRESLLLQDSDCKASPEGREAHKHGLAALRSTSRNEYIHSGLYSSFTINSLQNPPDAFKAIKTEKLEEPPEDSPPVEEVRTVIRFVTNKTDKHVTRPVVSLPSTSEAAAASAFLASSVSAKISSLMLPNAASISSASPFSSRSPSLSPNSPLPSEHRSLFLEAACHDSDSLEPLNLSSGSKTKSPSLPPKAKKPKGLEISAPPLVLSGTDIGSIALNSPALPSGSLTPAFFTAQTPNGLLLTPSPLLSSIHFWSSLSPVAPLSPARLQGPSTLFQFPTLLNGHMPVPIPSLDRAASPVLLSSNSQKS
The note with it: protein: recombinant; tags: N-terminal GST; dsDNA, one strand shown. In short, it runs like this: as §1

The target of experiment [10] is T7, FEV (Homo sapiens, UniProt Q99581 1-238).
T7 sequence: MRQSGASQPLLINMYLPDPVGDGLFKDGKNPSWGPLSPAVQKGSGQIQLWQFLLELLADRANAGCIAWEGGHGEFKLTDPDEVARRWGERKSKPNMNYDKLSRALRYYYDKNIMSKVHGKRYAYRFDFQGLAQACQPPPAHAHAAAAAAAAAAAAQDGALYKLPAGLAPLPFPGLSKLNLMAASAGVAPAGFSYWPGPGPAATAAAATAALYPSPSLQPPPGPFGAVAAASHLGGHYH
The note with it: protein: recombinant; tags: N-terminal GST; dsDNA, one strand shown. In short, it runs like this:
as §1

Experiment [11] addresses ETV5 (Homo sapiens, UniProt P41161 1-510). The note with it: protein: recombinant; tags: N-terminal GST; dsDNA, one strand shown. Put shortly: as §1
The target in experiment [12] is HSF1 (Homo sapiens, UniProt Q00613 1-529). The note with it: protein: recombinant; tags: N-terminal GST; chain copies: 3; dsDNA, one strand shown. In short, it runs like this: as §1
In experiment [13] the target is T8, SPIC (Homo sapiens, UniProt Q8N5J4 1-248).
T8 sequence: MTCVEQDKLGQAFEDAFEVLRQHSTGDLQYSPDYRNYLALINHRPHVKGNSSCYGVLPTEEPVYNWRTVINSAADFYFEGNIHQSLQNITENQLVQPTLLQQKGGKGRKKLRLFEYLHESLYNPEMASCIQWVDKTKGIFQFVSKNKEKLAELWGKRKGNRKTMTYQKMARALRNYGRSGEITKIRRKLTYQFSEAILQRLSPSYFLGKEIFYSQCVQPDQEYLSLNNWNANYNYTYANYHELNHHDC
The note with it: protein: recombinant; tags: N-terminal GST; dsDNA, one strand shown. In short, it runs like this: as §1

The target in experiment [14] is ELF4 (Homo sapiens, UniProt Q99607 1-663). The note with it: protein: recombinant; tags: N-terminal GST; dsDNA, one strand shown. Put shortly: as §1
Experiment [15] has as its target T9, ELK4 (Homo sapiens, UniProt P28324-2 1-405).
T9 sequence: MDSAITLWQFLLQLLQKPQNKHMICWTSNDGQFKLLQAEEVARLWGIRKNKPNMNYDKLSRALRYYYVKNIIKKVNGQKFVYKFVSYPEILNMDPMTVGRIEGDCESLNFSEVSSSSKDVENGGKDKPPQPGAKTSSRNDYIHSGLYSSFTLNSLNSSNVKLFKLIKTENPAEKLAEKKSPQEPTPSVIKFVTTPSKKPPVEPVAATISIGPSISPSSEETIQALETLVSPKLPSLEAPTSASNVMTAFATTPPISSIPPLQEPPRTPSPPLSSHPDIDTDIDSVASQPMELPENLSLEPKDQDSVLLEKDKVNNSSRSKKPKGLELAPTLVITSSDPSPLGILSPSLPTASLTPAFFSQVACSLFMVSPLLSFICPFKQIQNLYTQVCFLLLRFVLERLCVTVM
The note with it: protein: recombinant; tags: N-terminal GST; dsDNA, one strand shown. Put shortly: as §1

Experiment [16] deals with T10, ETV2 (Homo sapiens, UniProt O00321 1-342).
T10 sequence: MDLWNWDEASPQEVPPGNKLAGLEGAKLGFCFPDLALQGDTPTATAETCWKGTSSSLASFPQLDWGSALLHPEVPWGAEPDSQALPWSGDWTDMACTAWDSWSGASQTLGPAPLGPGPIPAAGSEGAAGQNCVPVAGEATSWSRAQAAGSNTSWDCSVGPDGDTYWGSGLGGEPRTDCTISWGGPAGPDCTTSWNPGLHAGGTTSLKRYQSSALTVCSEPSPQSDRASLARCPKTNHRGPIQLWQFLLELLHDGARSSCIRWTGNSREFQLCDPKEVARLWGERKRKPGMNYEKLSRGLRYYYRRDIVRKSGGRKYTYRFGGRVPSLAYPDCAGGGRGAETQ
The note with it: protein: recombinant; tags: N-terminal GST; dsDNA, one strand shown. Put shortly: as §1

Experiment [17] has as its target T11, ELF3 (Homo sapiens, UniProt P78545 1-371).
T11 sequence: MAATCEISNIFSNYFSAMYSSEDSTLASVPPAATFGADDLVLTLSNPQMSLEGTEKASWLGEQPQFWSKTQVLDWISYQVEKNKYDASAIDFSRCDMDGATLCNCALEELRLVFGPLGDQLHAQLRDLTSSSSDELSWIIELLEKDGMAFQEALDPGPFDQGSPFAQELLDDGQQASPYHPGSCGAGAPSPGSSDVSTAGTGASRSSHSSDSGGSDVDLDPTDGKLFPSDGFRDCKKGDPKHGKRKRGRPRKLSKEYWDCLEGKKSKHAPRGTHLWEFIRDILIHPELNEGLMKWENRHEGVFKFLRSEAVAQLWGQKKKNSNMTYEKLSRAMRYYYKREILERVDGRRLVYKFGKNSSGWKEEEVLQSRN
The note with it: protein: recombinant; tags: N-terminal GST; dsDNA, one strand shown. Put shortly:
as §1

In experiment [18] the target is ETV1 (Homo sapiens, UniProt P50549 1-477). The note with it: protein: recombinant; tags: N-terminal GST; dsDNA, one strand shown. In short, it runs like this:
as §1

Chain of ETV1 (P50549 whole entry): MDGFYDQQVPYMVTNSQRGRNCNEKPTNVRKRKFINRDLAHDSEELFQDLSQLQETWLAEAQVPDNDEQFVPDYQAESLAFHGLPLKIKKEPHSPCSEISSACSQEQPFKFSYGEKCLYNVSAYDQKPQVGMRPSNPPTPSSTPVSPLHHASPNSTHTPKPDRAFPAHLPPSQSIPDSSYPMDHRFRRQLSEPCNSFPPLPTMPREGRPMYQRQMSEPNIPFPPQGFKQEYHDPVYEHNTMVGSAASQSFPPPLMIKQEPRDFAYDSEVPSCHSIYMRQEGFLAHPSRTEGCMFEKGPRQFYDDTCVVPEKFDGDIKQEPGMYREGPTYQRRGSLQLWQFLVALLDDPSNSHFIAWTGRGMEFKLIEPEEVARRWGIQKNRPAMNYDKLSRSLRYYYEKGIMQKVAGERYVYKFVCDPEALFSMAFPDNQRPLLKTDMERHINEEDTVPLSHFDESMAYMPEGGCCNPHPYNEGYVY
Chain of ETV5 (P41161 whole entry): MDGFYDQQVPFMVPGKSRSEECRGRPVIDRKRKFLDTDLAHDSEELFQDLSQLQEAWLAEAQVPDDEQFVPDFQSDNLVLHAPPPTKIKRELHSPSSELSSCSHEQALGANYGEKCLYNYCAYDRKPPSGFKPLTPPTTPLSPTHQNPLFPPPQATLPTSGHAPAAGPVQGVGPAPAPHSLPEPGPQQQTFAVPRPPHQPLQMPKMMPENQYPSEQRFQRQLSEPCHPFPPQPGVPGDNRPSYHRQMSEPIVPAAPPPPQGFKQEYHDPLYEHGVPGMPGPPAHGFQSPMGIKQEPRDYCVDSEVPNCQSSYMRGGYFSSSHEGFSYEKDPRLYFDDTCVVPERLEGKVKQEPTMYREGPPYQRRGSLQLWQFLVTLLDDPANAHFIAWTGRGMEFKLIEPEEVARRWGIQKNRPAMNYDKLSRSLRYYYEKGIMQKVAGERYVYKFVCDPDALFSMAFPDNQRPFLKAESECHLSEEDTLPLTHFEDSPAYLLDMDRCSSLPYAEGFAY
Chain of ELF1 (P32519 whole entry): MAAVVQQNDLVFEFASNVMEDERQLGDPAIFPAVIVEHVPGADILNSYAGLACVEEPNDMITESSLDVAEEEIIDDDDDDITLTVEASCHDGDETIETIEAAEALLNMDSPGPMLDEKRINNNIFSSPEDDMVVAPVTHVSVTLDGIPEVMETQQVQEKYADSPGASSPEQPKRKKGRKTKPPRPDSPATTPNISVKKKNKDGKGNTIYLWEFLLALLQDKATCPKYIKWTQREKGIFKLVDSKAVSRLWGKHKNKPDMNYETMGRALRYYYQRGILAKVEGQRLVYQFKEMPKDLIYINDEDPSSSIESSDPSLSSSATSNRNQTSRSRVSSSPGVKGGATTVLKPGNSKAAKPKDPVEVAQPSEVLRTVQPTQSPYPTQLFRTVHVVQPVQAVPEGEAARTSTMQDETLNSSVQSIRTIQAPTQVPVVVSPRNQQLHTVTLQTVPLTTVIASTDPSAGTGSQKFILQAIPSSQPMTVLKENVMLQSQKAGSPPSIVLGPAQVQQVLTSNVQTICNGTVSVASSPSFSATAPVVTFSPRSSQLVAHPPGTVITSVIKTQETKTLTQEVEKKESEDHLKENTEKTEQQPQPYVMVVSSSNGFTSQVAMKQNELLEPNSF
Chain of ELF4 (Q99607 whole entry): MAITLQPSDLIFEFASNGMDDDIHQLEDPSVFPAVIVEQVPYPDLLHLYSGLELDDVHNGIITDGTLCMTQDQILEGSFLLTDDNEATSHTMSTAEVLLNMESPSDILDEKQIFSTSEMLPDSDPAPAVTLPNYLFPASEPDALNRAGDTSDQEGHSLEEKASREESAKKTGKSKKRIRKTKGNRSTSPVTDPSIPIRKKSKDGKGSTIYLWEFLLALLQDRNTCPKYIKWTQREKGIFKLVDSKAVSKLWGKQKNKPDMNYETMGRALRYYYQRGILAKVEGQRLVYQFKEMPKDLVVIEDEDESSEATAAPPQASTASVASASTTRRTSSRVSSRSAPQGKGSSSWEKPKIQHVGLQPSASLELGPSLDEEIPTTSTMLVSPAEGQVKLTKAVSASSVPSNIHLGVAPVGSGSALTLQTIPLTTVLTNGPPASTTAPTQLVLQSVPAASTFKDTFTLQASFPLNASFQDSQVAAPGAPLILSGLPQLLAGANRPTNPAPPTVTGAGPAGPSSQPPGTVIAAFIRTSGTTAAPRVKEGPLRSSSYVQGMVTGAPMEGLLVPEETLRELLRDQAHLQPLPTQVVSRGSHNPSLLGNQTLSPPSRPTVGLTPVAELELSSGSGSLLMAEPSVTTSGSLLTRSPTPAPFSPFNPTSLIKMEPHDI
Chain of SPIB (Q01892 whole entry): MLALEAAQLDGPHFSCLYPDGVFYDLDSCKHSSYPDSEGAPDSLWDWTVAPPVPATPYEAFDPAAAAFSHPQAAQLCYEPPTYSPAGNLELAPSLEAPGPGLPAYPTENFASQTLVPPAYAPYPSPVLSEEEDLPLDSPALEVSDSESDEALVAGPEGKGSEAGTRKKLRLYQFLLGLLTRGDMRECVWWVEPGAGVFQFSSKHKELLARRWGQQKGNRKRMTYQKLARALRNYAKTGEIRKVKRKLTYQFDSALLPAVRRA
Chain of HSF1 (Q00613 whole entry): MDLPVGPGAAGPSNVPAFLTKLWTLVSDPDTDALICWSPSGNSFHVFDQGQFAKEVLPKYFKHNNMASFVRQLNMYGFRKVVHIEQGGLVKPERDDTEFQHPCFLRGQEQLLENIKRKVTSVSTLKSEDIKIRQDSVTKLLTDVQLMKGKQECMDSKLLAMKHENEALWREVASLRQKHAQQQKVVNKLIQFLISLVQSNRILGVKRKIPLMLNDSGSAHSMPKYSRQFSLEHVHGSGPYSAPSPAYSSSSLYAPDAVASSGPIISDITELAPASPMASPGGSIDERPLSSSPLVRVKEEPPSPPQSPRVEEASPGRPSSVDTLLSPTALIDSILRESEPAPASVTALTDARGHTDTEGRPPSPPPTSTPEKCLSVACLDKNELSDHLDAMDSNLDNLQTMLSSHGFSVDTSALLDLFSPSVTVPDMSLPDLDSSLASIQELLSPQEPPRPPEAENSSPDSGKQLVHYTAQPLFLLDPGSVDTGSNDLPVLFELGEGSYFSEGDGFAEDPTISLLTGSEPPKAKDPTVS

With GTAACT, the binding signal in experiment [1] is 1.31 fold enrichment (6-mer frequency, TF over GST control); in experiment [2], 1.25 fold enrichment (6-mer frequency, TF over GST control); in [3], 1.22 fold enrichment (6-mer frequency, TF over GST control); in [4], 1.25 fold enrichment (6-mer frequency, TF over GST control); in experiment [5] it was 1.22 fold enrichment (6-mer frequency, TF over GST control); in experiment [6], 1.21 fold enrichment (6-mer frequency, TF over GST control). Moreover, the binding signal in [7] was 1.35 fold enrichment (6-mer frequency, TF over GST control); in experiment [8], 1.28 fold enrichment (6-mer frequency, TF over GST control); in [9], 1.11 fold enrichment (6-mer frequency, TF over GST control); in experiment [10] it was 1.18 fold enrichment (6-mer frequency, TF over GST control); in experiment [11], 1.21 fold enrichment (6-mer frequency, TF over GST control); in experiment [12], 1.02 fold enrichment (6-mer frequency, TF over GST control). Besides, the binding signal was 1.37 fold enrichment (6-mer frequency, TF over GST control) in experiment [13]; 1.27 fold enrichment (6-mer frequency, TF over GST control) in [14]; 1.26 fold enrichment (6-mer frequency, TF over GST control) in experiment [15]; 1.2 fold enrichment (6-mer frequency, TF over GST control) in experiment [16]; 1.16 fold enrichment (6-mer frequency, TF over GST control) in [17]; 1.16 fold enrichment (6-mer frequency, TF over GST control) in [18].
